From PubChem
An excerpt weighted towards active compounds, which were near 7.6% of everything screened.
MCF10A rerep: A quantitative high throughput screen for small molecules that induce DNA re-replication in MCF 10a normal breast cells; MCF 10A DNA re-replication, Hoechst nuclear intensity, 48 h; AID 624296, 2012; 350,000 compounds, 2.9% hits; Potency, µM (doses to about 46.1 µM), without a hit: at the top dose activity, positive = re-replication, most hits filed as activators; also: potency is read from the fitted curve at half-maximal effect; % of control where 0% means no effect; nearly all actives have a fitted effect of over 50% in size
KCNH2 WT inh: qHTS for Inhibitors of KCHN2 3.1: Wildtype qHTS; Voltage-gated inwardly rectifying potassium channel KCNH2 (Homo sapiens), Q12809; U2OS, BacMam KCNH2, thallium flux FluxOr; active compounds read low; activity change, % at 1.84 µM; 340,000 compounds, 0.37% hits; AID 720551, 2013;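 active = maximum activity change below -70%; inconclusive = maximum activity change between -70% and -50%; inactive = maximum activity change above -50%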; also: % is scaled to controls: 0 for no effect and ±100 for the full control effect
Target sequence (Q12809 whole entry, looked up): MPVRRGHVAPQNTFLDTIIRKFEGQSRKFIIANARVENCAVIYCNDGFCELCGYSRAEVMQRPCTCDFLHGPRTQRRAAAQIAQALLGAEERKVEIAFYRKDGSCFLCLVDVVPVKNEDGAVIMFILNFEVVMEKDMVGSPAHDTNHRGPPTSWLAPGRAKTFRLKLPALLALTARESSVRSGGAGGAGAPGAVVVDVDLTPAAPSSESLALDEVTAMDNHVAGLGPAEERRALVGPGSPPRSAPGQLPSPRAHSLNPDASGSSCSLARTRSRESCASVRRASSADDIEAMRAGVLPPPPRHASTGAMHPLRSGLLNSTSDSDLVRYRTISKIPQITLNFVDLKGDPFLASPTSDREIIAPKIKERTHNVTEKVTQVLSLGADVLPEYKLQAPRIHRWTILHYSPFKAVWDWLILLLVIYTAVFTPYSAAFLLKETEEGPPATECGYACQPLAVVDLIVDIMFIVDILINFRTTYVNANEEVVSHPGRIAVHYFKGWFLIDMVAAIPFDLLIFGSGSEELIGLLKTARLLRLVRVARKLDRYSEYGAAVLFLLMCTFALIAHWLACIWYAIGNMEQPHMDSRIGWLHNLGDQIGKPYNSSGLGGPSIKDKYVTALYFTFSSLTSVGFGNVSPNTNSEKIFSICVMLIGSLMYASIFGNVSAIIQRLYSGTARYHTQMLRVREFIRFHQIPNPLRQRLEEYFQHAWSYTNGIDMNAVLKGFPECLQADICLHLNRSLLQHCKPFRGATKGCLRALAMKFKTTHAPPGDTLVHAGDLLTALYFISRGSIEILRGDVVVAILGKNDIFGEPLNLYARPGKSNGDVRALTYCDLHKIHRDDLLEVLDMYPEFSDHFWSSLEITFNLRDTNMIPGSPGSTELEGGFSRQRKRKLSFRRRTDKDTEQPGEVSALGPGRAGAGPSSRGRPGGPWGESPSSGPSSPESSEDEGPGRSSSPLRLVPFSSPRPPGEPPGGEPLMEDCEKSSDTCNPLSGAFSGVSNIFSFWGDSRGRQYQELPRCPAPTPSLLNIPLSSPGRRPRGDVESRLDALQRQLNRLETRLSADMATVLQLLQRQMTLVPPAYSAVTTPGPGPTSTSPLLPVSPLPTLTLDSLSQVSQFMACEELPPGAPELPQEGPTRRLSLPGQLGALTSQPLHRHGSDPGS
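U2OS cells were transduced with wild-type KCNH2 virus (2.03 x 10^8 / mL) for 4 h at room temperature, then cultured overnight at 37 C. Thallium flux was read with FluxOr dye. Rate constants were normalized to DMSO controls.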
KB-V1 cytotox: qHTS assay for MDR1-selective chemotherapeutics: Primary screen using the drug-selected MDR subline cells KB-V1 | 400,000 compounds, 3.4% hits | Potency, µM (highest dose often 46.1 µM), usual class: cytotoxic | KB-V1 MDR cells viability, CellTiter-Glo, 72 h | AID 1347076, 2019; also: potency is read from the fitted curve at half-maximal effect; % is scaled to controls: 0 for no effect and ±100 for the full control effect; nearly all actives have a fitted effect of over 60% in size
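qHTS viability screen in drug-selected KB-V1 MDR cells: 72 h compound treatment at 37 degrees C, ATP luminescence end point.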
SW480 rerep: A quantitative high throughput screen for small molecules that induce DNA re-replication in SW480 colon adenocarcinoma cells | 340,000 compounds, 1.8% hits | SW480 DNA re-replication, Hoechst DNA content imaging, 48 h | Potency, µM (highest dose often 46.1 µM), for the others: at the top dose re-replication activation, hits mostly activators; also: potency is read from the fitted curve at half-maximal effect; % of control where 0% means no effect; nearly all actives have a fitted effect of over 55% in size
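Compounds, transferred as 23 nL by pin tool, were incubated with cells for 48 hr; DNA content per nucleus was then quantified by Hoechst staining and fluorescence plate imaging.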
KCNH2 3.1 inh: qHTS for Inhibitors of KCHN2 3.1: Mutant qHTS. Potassium voltage-gated channel subfamily H member 2, brain isoform KCNH2 3.1 (human). activity change, % (tested at about 1.8 µM). AID 720553, 2013. U2OS KCNH2 3.1, thallium flux FluxOr; active compounds read low. 340,000 compounds, 0.95% hits;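 active = maximum activity change below -70%; inconclusive = maximum activity change from -70% to -50%; inactive = maximum activity change above -50%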;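 also: thallium influx rate constant from kinetic fluorescence after stimulation buffer; % is scaled to controls: 0 for no effect and ±100 for the full control effect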
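Kinetic fluorescence (2 min after stimulation buffer) measures Tl+ influx through KCNH2 3.1 expressed by viral transduction in U2OS cells; the rate constant is normalized against DMSO controls serving as positive and negative references.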
KB-3-1 tox: qHTS assay for MDR1-selective chemotherapeutics: Primary screen using the parental adenocarcinoma cell KB-3-1; AID 1347075, 2019; 400,000 compounds, 1.4% hits; Potency, µM (highest dose often 46.1 µM), hits mostly cytotoxic; KB-3-1 viability, CellTiter-Glo ATP luminescence, 72 h; also: potency is read from the fitted curve at half-maximal effect; % is scaled to controls: 0 for no effect and ±100 for the full control effect; nearly all actives have a fitted effect of over 60% in size
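Parental KB-3-1 viability, qHTS format: 72 h compound exposure, 37 °C; CellTiter-Glo; media-only wells and DMSO plates as controls; concentration-effect fits on corrected data.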
* marks the source's active call; other numbers are inactive results; i = inactive; ? = inconclusive; . = not tested or not shown. Unless noted, calls follow the shape of the dose curve; as a rule, active = well fitted curve in the direction sought with a large enough effect; inconclusive = small, poorly fitted or top-dose-only effect, or another doubt; inactive = no such curve, though single readings can be large; an effect the other way counts as inactive or inconclusive.

SMILES	MCF10A rerep	KCNH2 WT inh	KB-V1 cytotox	SW480 rerep	KCNH2 3.1 inh	KB-3-1 tox
NC(=O)c1cc(Br)cc2c3c([nH]c12)CCCC3	?	-14	16µM*	?	7	8.2µM*
CC(=O)Oc1ccc(Cn2c(C)c(C(=O)NCc3cccc(C(F)(F)F)c3)sc2=O)cc1	.	.	15µM*	.	.	23µM*
O=[N+]([O-])c1ccc(Cl)cc1NCCCN1CCOCC1	-3%	.	i	-12%	-18	i
C=CCn1c(O)c(N=NC(=S)Nc2ccc(OC)cc2)c2ccccc21	1%	-24	i	2%	-13	?
CCc1cccc(NC(=O)Cn2nc(-c3cc(C)ccc3C)ccc2=O)c1	.	.	i	.	.	i
CC(C)(C)Sc1ccc(/C=N/O)cc1[N+](=O)[O-]	4%	13	23µM*	2%	6	i
COc1ccc(-n2ccnc(NCc3ccc(C)cc3)c2=O)cc1OC	.	.	i	.	.	i
Cc1cc(C)cc(OCC(=O)OCC(=O)N(CC(C)C)c2c(N)n(Cc3ccccc3)c(=O)[nH]c2=O)c1	-2%	3	i	0%	6	i
Cc1cccc(N2C(=O)CSC23C(=O)N(CC(=O)NCc2ccccc2Cl)c2ccccc23)c1 (stereo unspecified)	.	.	i	.	.	i
O=C(NCc1nc2ccccc2[nH]1)C1=C[C@@H](c2ccc(Br)cc2)C[C@@H](OCc2ccc(CO)cc2)O1	?	10	i	?	-97*	i
Cc1c(Br)c([N+](=O)[O-])nn1CCCC(=O)Nc1sc2c(c1C(N)=O)CCC(C)C2 (stereo unspecified)	-25%	-3	8.2µM*	-54%	-7	?
COc1cccc(CN2CCC2(C)C(=O)Nc2cccc3cccnc23)c1F (stereo unspecified)	.	.	7.3µM*	.	.	7.3µM*
CSc1cccc(NC(=O)CN(c2cccc(C)c2)S(C)(=O)=O)c1	2%	-7	i	2%	-4	i
Cn1c(CN2CCOCC2)nc2cc(NC(=O)COc3ccccc3)ccc21	-2%	-6	16µM*	1%	6	i
CN1CCN(CCCNC(=O)CCN2C(=O)COc3ccccc32)CC1	11%	-24	i	-30%	-9	i
O=C(c1cccs1)N(Cc1cc2ccccc2[nH]c1=O)c1ccccc1	-70%	2	5.2µM*	1%	-1	?
COc1ccccc1OCCC(=O)Nc1nc(C)cs1	2%	4	?	0%	-7	i
O=C(CN1C(=O)/C(=C/c2ccccc2)Sc2ccccc21)NCCCN1CCOCC1	-1%	3	i	-20%	1	i
Cc1ccc(CSc2nnc(-c3cccc(S(=O)(=O)N4CCOCC4)c3)n2CC(C)C)cc1	24%	0	4.6µM*	6%	-10	23µM*
COc1cccc(CN2CCN(Cc3cc4ccccc4o3)CC2CCO)c1 (stereo unspecified)	?	9	i	2%	-12	i
Cc1sc2ncn(CC(=O)N3CCN(c4ccc(Cl)cc4)CC3)c(=O)c2c1S(=O)(=O)N1CCN(c2ncccn2)CC1	.	.	i	.	.	i
O=C(CSc1nnc(CNC(=O)c2cccc(C(F)(F)F)c2)o1)NC1CCCCC1	7%	27	?	8%	-20	i
CC1(C(=O)NS(=O)(=O)c2ccc(C#N)cc2)CCN1C(=O)C1CCCCC1 (stereo unspecified)	.	.	i	.	.	i
